Calls of active or inactive are those of the source. Calls come from the whole dose curve; as a rule, active = well fitted curve in the direction sought with a large enough effect in the repeat runs; inconclusive = weak or mixed curves; inactive = flat fitted curve, though single readings scatter.
Assay: qHTS assay to test for compound auto fluorescence at 460 nm (blue) in HepG2 cell free culture (AID 720685)
Details: Cell-free culture medium, blue autofluorescence 405/460 nm; series mostly up to 91.3 µM
Excerpt: U.S. Tox21 Program National Center for Advancing Translational Sciences [NCATS] NIH Chemical Genomics Center [NCGC] U.S. Environmental Protection Agency [EPA] National Institutes of Environmental Health Sciences [NIEHS] National Toxicology Program [NTP] U.S. Food and Drug Administration [FDA] Tox21 Assay Overview: Compound auto fluorescence often interferes with screening of the compound library against various biological targets and signaling pathways. Some of these compounds may have fluorophoric properties. Such properties may interfere with the assay outputs resulting in false positives and/or negatives. To decrease such complications and ensure the compound activities are relevant in terms of biological response, the Tox21 10K compound library was screened for auto fluorescence. From the fluorophores used as reporter signals in our screening assays, the auto fluorescence equivalencies of compounds against three fluorophores have been evaluated: Triamterene, Fluorescein and Rose Bengal sodium for blue, green and red fluorescence, respectively. The fluorescence intensities were measured using Excitation/Emission wavelengths at 405/460nm, 485/535nm and 540/590nm for blue, green and red labels, respectively. This assay includes the blue fluorescence data.
Tox21 Assay Protocol Summary: 5 uL of culture medium (MEM containing 10% FBS) per well was dispensed into black wall/clear bottom 1536-well plates using a Multidrop Combi Dispenser (ThermoFisher Scientific, Waltham, MA). After 23 nL compound or DMSO vehicle was transferred into assay plate by a pintool work station (Kalypsys, San Diego, CA), fluorescence intensities in the assay plates were measured by an Envision (PerkinElmer, Shelton, CT) plate reader using three labels for measuring blue, green and red fluorescence at […] 460, 535 and 590nm respectively.

| SMILES | outcome |
| --- | --- |
| Nc1ccccc1[N+](=O)[O-] | inactive |
| C=C(C)C(=O)OCCOCCOCCOC(=O)C(=C)C | inactive |
| O=C(O)CCCCCCCCCCC(=O)O | inactive |
| COc1ccc(NC(C)=O)cc1N | inactive |
| O=C(O)c1ccc(C(=O)O)cc1 | inactive |
| COc1cc(Cc2cnc(N)nc2N)cc(OC)c1OC | inactive |
| C#C[C@]1(O)CC[C@H]2[C@@H]3CCC4=CC(=O)CC[C@@H]4[C@H]3CC[C@@]21C | inactive |
| OCc1cccnc1 | inactive |
| CCCCN(CCCC)CCCC | inactive |
| O=C(O)c1cc(C(=O)O)cc(S(=O)(=O)O)c1 | inactive |
| Cc1cccnc1 | inactive |
| CC(C)(C)[C@@H](O)[C@@H](Cc1ccc(Cl)cc1)n1cncn1 | inactive |
| O=C(O)c1cc(O)c(O)c(O)c1 | inactive |
| CCCCOC(=O)COc1ccc(Cl)cc1Cl | inactive |
| CC[C@H](C)C(=O)O[C@H]1C[C@@H](C)C=C2C=C[C@H](C)[C@H](CC[C@@H]3C[C@@H](O)CC(=O)O3)[C@H]21 | inactive |
| O=C(O)CC(C(=O)O)C(CC(=O)O)C(=O)O (stereo not given) | inactive |
| CCc1cccc(C)c1N | inactive |
| C[C@H]1C[C@@H]2[C@H]([C@@H](O)C[C@@]3(C)[C@H]2CC[C@]3(O)C(=O)CO)[C@@]2(C)C=CC(=O)C=C12 | inactive |
| CC(C)(N)CO | inactive |
| CCc1ccc(CCOc2ccc(CC3SC(=O)NC3=O)cc2)nc1 (stereo not given) | inactive |

| SMILES | outcome |
| --- | --- |
| CCCCCC1=CCCC1=O | inactive |
| O=P(OC(CCl)CCl)(OC(CCl)CCl)OC(CCl)CCl | inactive |
| OCC(CO)(CBr)CBr | inactive |
| CC(C)CC(=O)CC(C)C | inactive |
| O=S1(=O)CC=CC1 | inactive |
| CCC(O)OC(O)CC (stereo not given) | inactive |
| Cc1ccc(S(N)(=O)=O)cc1 | inactive |
| COS(C)(=O)=O | inactive |
| OCCOCCN1CCN(C2=Nc3ccccc3Sc3ccccc32)CC1 | inactive |
| O=C(O)[C@H](O)[C@@H](O)[C@H](O)[C@H](O)CO | inactive |
| CCCCCCCC(=O)OC | inactive |
| O=C(O)c1ccc2c(c1)C(=O)OC2=O | inactive |
| C=CCNC(N)=S | inactive |
| Oc1cccc2ccccc12 | inactive |
| CC1=CC(=O)NS(=O)(=O)O1 | inactive |
| CC1=CCC2CC1C2(C)C (stereo not given) | inactive |
| CCCCCCCCCC | inactive |
| CCCCCCCCCCCCS | inactive |
| CC(c1cc2ccccc2s1)N(O)C(N)=O (stereo not given) | inactive |
| c1ccc(OCCOc2ccccc2)cc1 | inactive |
